# Test results published in PubChem BioAssay.
# Where “and” joins values, the source holds several entries; their conditions need not be identical. Equal entries are not always repeated. Calls of active or inactive are those of the source.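 Rule for the calls, unless noted: active = mean z-score across replicates of 1.96 or higher in either the MELAS or the Rieske mutant cell line; inactive = the rest.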
# What was measured:
# [1] = stimulators of nuclear beta-catenin in C2C12, primary screen, imaging, WNT3A-conditioned medium, mouse C2C12, NPC library (AID 1117326; in the data active = nuclear beta-catenin stimulation mostly above about 4.2%, no sharp cut-off; inactive = mostly below about 10%); details: stronger effect = higher value
# [2] = stimulators of insulin release from INS-1E, primary screen, cell-based, 5 mM glucose, NPC library (AID 1117329;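 active = compound raises insulin release from rat beta cells at 5 mM glucose, no numeric limit stated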); details: rat INS-1E insulin secretion, at 10 µM, stronger effect = higher value
# [3] = growth inhibition of GSK3B-pretreated HCT116 cells – cell-based, CellTiter-Glo, 0.2 to 20 µM (AID 1117336;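 active = compounds lowering colon cancer cell viability after pretreatment blocking the GSK3B kinase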); details: HCT116 viability after GSK3B inhibitor, at 20 µM, stronger effect = higher value
# [4] = inhibition of endothelial tube formation, primary screen, imaging, VEGF stimulated, CD31 staining, tube area, NPC library (AID 1117340;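 active = compound that reduces growth-factor-driven endothelial tube area in a mixed cell culture, no cutoff stated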); details: VEGF-stimulated ADSC/ECFC co-culture, at 10 µM, stronger effect = higher value
# [5] = glucagon-like peptide 1 release enhancers, primary assay, NCI-H716 cell line, NPC library (AID 1117341;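 active = compound raises GLP1 secretion from the human gut endocrine cells, with no numeric limit stated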); details: NCI-H716 cells, at 10 µM, stronger effect = higher value
# [6] = HCT116 colon cancer cell growth inhibition, primary screen, CellTiter-Glo luminescence, NPC library (AID 1117342;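 active = compounds that lower survival of HCT116 colon cancer cells in the luminescence readout, no numeric limit stated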); details: at 20 µM (top of the series)
# [7] = CellTiter-Glo luminescent readout of SW480 viability loss, NPC library primary (AID 1117343;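 active = compounds that lower viability of the colon cancer cells in the luminescence readout, with no numeric limit stated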); details: CellTiter-Glo luminescence; at 20 µM (top of the series)
# [8] = decreased DLD-1 cellular survival, CellTiter-Glo luminescent readout, NPC compound collection, primary HTS (AID 1117346;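 active = compounds that lower survival of DLD-1 colon cancer cells in the luminescence readout, no cutoff given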); details: DLD-1 viability, CellTiter-Glo luminescence; at 20 µM (top of the series)
# [9] = molecular target: 6-phosphogluconate dehydrogenase, decarboxylating (Homo sapiens) (UniProt P52209); assay: 6PGD enzyme inhibitors, primary screen, biochemical, human, recombinant enzyme, NADPH absorbance (AID 1159550;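 active = at least 20% inhibition of 6-phosphogluconate dehydrogenase activity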); details: recombinant 6PGD, NADPH absorbance 341 nm; at 10 µM; stronger effect = higher value
# 6-phosphogluconate dehydrogenase, decarboxylating (Homo sapiens), sequence (P52209 whole entry, looked up): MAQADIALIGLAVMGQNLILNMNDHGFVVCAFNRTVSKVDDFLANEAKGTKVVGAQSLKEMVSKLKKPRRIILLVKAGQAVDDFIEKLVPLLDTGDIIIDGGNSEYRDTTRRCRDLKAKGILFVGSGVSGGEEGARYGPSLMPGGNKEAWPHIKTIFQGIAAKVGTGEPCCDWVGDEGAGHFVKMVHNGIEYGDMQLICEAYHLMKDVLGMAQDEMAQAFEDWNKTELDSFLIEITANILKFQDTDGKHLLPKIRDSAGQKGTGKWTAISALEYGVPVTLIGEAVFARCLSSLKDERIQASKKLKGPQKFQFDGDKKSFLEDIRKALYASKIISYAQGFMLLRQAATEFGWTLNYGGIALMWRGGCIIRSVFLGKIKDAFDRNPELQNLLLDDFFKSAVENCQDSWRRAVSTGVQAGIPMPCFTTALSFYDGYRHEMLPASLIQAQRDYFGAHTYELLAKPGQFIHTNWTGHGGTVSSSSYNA
# [10] = modulation of C. elegans fzo-1 (AID 1259413; call rule not given here;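 note: fzo-1 mutant C. elegans worms in liquid wells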); details: C. elegans fzo-1 modulator screen, mean read-out; stronger effect = higher value
# [11] = differential killing of epithelial or mesenchymal cells, primary screen, imaging, PC-3E GFP, TEM4-18 mCherry, co-culture (AID 1345086;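 active = compounds killing one labelled cell type while sparing the other, by normalised counts and ratio limits, not self-fluorescent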;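 for all read-outs here: cells exposed to compound for 72 h before imaging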;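 for red/green cell ratio (normalised): normalised mesenchymal count divided by normalised epithelial count so high means epithelial killing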); details: imaging cell counts, at 1 µM; for red/green cell ratio (normalised): actives lie on both sides, counts scaled to control wells, 1 = unselective
# [12] = survival rescue of mitochondrial mutant cells in low glucose, primary screen, MELAS cybrids, Rieske KO mouse fibroblasts, CellTiter-Glo (AID 1508586);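 note: z relative to plate mean and SD of compound and empty wells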
# [13] = molecular target: NAD(+) hydrolase SARM1 (Homo sapiens) (UniProt Q6SZW1); assay: SARM1 TIR NADase inhibitors, cell lysate, NAD-Glo luminescence (AID 1508614;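 active = compound whose remaining NAD level is above about 45 nM, limit read from the data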;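 note: higher remaining NAD means stronger inhibition of SARM1 NADase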); details: SAM-TIR HEK293T lysate NADase, at 1 µM, stronger effect = higher value
# NAD(+) hydrolase SARM1 (Homo sapiens), sequence (Q6SZW1 whole entry, looked up, the tested form may be a part): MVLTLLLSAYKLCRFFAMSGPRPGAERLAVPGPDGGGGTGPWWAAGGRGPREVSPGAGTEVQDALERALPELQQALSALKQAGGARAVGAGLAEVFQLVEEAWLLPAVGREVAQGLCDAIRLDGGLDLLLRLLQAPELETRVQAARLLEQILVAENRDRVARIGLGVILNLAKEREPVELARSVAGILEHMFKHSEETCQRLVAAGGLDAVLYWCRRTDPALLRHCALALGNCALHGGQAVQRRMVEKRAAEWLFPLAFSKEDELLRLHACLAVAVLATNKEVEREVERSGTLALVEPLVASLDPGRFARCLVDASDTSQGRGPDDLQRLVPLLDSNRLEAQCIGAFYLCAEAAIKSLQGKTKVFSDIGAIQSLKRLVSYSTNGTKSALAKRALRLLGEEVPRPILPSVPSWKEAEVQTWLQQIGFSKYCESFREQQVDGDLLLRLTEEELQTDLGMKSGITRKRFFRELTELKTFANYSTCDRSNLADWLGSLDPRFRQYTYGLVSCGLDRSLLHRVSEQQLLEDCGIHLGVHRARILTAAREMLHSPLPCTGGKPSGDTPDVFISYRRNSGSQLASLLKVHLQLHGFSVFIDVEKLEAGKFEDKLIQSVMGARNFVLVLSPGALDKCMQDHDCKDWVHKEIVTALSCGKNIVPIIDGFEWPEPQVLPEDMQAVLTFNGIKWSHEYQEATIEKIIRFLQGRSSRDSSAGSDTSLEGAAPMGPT
# [14] = molecular target: Mitogen-activated protein kinase 7 (Homo sapiens) (UniProt Q13164); assay: ERK5 transactivation activators in reporter cells, primary screen, cell-based, HTS (AID 1508626;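 active = luciferase signal above three times the same-plate solvent-only control wells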;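 note: luciferase driven by Gal4-ERK5 fusion binding five Gal4 sites before minimal TATA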); details: HeLa Gal4-ERK5 transactivation, 18 h, at 5 µM, stronger effect = higher value
# Mitogen-activated protein kinase 7 (Homo sapiens), sequence (Q13164 whole entry, looked up, the tested form may be a part): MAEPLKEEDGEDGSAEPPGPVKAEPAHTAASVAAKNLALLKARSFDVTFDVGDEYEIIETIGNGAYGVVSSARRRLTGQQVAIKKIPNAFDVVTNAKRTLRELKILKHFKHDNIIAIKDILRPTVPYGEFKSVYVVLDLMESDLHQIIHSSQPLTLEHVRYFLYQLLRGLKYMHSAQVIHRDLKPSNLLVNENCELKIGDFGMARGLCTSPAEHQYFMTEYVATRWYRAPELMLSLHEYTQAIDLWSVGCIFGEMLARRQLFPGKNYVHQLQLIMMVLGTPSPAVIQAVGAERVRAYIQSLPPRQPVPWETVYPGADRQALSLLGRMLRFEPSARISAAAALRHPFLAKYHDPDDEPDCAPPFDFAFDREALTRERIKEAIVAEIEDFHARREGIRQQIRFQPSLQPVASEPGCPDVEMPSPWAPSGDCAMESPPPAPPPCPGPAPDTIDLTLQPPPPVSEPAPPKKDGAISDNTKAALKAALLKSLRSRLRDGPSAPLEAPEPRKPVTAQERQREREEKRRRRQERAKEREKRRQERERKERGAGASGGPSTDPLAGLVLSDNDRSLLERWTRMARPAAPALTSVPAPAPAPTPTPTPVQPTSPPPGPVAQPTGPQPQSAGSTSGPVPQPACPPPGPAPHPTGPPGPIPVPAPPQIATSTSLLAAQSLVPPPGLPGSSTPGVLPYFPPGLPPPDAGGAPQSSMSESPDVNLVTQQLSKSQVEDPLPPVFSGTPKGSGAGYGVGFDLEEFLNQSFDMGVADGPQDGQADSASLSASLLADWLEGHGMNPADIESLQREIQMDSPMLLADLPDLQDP
# F380Y = assay: modulators of BK channel variants, profiling panel, selectivity assay, cell-based, U2OS BacMam, thallium flux, beta subunits (AID 1259406;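 active = thallium flux through the channel raised or lowered by more than 3 SD from vehicle-only wells, actives on both sides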;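 note: initial slope of Thallos dye fluorescence rise after thallium is added; log ratio against the mean of 0.3% DMSO vehicle wells on the same plate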); details: at 30 µM
# F380Y/beta1 = assay: as above; details: at 30 µM
# F380Y/beta2Delta = assay: as above; details: at 30 µM
# [15] = ICB984 medulloblastoma cell growth inhibition, synergistic combos for chromothripsis tumors, cisplatin or BGB combos (AID 1671451; call rule not given here;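 note: cells exposed for 96 hours before readout; 0% = vehicle DMSO and 100% = killing by high DMSO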); details: ICB984 medulloblastoma cells, drug combinations, stronger effect = higher value
# [16] = measured here: epithelial PC-3E GFP cell survival
# [17] = measured here: mesenchymal TEM4-18 mCherry cell survival
# [18] = MELAS cybrid survival, CellTiter-Glo 48 h, stronger effect = higher value
# [19] = Rieske KO mouse fibroblast survival, CellTiter-Glo 72 h
compound,measurement,setting,value
Clc1cccc(Cl)c1NC1=NCCN1,nuclear beta-catenin stimulation,[1]; at 10 µM,0.7% (inactive)
same,nuclear beta-catenin stimulation,"[1]; stimulation, at 2 µM",0.7%
same,insulin secretion stimulation,[2],1.9% (inactive)
same,viability decrease,[3],-10.4% (inactive)
same,tube area decrease,[4],-5.1% (inactive)
same,GLP1 secretion stimulation,[5],1% (inactive)
same,inhibition of viability,[6],-0.6% (inactive)
same,viability decrease (inhibition),[7],-15.3% (inactive)
same,viability decrease (inhibition),[8],-4.9% (inactive)
same,inhibition,[9],13.3% (inactive)
same,mean signal,[10],231 (inactive)
same,red/green cell ratio (normalised),[11],1.14 (inactive)
same,normalised cell number,[11]; [16],1.33
same,normalised cell number,[11]; [17],1.52
same,z-score,[12]; [18],-0.353 (inactive) and 0.0276 (inactive) and 0.719 (inactive)
same,z-score,[12]; [19],0.516 and -0.377 and -0.412
same,remaining NAD,[13],10 nM (inactive)
same,luciferase signal,[14],64 AU (inactive)
same,log fold change Tl+ flux,F380Y,0.0065 (inactive)
same,log fold change Tl+ flux,F380Y/beta1,0.0554 (inactive)
same,log fold change Tl+ flux,F380Y/beta2Delta,0.0431 (inactive)
CCN(CC)CCCC(C)Nc1c2ccc(Cl)cc2nc2ccc(OC)cc12 (centres undefined),nuclear beta-catenin stimulation,[1]; at 10 µM,3.9% (inactive)
same,nuclear beta-catenin stimulation,"[1]; stimulation, at 2 µM",1.8%
same,insulin secretion stimulation,[2],84.6% (active)
same,viability decrease,[3],103% (active)
same,tube area decrease,[4],97.1% (active)
same,GLP1 secretion stimulation,[5],7.1% (inactive)
same,inhibition of viability,[6],102% (active)
same,viability decrease (inhibition),[7],122% (active)
same,viability decrease (inhibition),[8],97.7% (active)
same,inhibition,[9],1.31% (inactive)
same,red/green cell ratio (normalised),[11],1.37 (inactive)
same,normalised cell number,[11]; [16],0.76
same,normalised cell number,[11]; [17],1.04
same,z-score,[12]; [18],0.298 and 1.99 (active) and 1.02
same,z-score,[12]; [19],6.25 and 5.35 and 3.32
same,remaining NAD,[13],10 nM (inactive)
same,luciferase signal,[14],1610 AU (active)
same,inhibition,"[15]; BGB IC20 combo, at 0.005 µM",-4.02%
same,inhibition,"[15]; BGB IC40 combo, at 0.005 µM",16.5%
same,inhibition,"[15]; BGB IC40 combo, at 0.05 µM",90.3%
same,inhibition,[15]; at 0.5 µM,-2.08% (inactive)
same,inhibition,"[15]; cisplatin combo, at 0.05 µM",90%
same,inhibition,"[15]; cisplatin combo, at 0.5 µM",-4.11%
same,inhibition,"[15]; cisplatin combo, at 5 µM",-21.6%
same,inhibition,"[15]; measured here: 5 uM single agent, at 5 µM",1.6%
CCN(CC)CCCC(C)Nc1ccnc2cc(Cl)ccc12 (centres undefined),nuclear beta-catenin stimulation,[1]; at 10 µM,1.4% (inactive)
same,nuclear beta-catenin stimulation,"[1]; stimulation, at 2 µM",-0.7%
same,insulin secretion stimulation,[2],11.2% (inactive)
same,viability decrease,[3],-10.8% (inactive)
same,tube area decrease,[4],23% (inactive)
same,GLP1 secretion stimulation,[5],6.3% (inactive)
same,inhibition of viability,[6],19.9% (inactive)
same,viability decrease (inhibition),[7],31.4% (inactive)
same,viability decrease (inhibition),[8],5.6% (inactive)
same,inhibition,[9],7.49% (inactive)
same,red/green cell ratio (normalised),[11],1.21 (inactive)
same,normalised cell number,[11]; [16],0.99
same,normalised cell number,[11]; [17],1.2
same,z-score,[12]; [18],0.423 (inactive) and -0.395 (inactive)
same,z-score,[12]; [19],0.725 and -1.28
same,remaining NAD,[13],10 nM (inactive)
same,luciferase signal,[14],40 AU (inactive)
CC1=C(CC(=O)O)c2cc(F)ccc2/C1=C\c1ccc(S(C)=O)cc1 (centres undefined),nuclear beta-catenin stimulation,[1]; at 10 µM,-1.5% (inactive)
same,nuclear beta-catenin stimulation,"[1]; stimulation, at 2 µM",0.2%
same,insulin secretion stimulation,[2],0.2% (inactive)
same,viability decrease,[3],-51.5% (inactive)
same,tube area decrease,[4],15.7% (inactive)
same,GLP1 secretion stimulation,[5],-1.1% (inactive)
same,inhibition of viability,[6],-9.1% (inactive)
same,viability decrease (inhibition),[7],15% (inactive)
same,viability decrease (inhibition),[8],-23.3% (inactive)
same,inhibition,[9],2.79% (inactive)
same,mean signal,[10],230 (inactive)
same,red/green cell ratio (normalised),[11],1.2 (inactive)
same,normalised cell number,[11]; [16],0.35
same,normalised cell number,[11]; [17],0.43
same,z-score,[12]; [18],-0.637 (inactive)
same,z-score,[12]; [19],0.215
same,remaining NAD,[13],10 nM (inactive)
same,luciferase signal,[14],56 AU (inactive)
same,log fold change Tl+ flux,F380Y,0.0356 (inactive)
same,log fold change Tl+ flux,F380Y/beta1,0.0787 (inactive)
same,log fold change Tl+ flux,F380Y/beta2Delta,0.0561 (inactive)
